Laboratory results from PubChem BioAssay.
The source made the active and inactive calls.

Key:
[1] = small molecules captured by biotinylated probe aFSTL3 – biochemical, small-molecule microarray, fluorescence 635/667, stem cell growth factor project, primary screen (AID 1064); conditions: higher = more signal;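 also: measures binding of the biotinylated anti-FSTL3 antibody to printed compounds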
[2] = binders from COS7 lysate, DM2A8 probe, primary screen, torsin A project, cell lysate, small-molecule microarray, fluorescence 635/667 (AID 1065); conditions: higher = more signal, COS7 lysate expressing mutant human TOR1A
[3] = small molecules captured by biotinylated probe aFGF2 – biochemical, small-molecule microarray, fluorescence 635/667, stem cell growth factor project, primary screen (AID 1067); conditions: higher = more signal;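 also: measures binding of biotinylated aFGF2 protein to printed compounds on slides; z-score merges feature fluorescence and signal-to-noise across triplicate slides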
[4] = small molecules captured by biotinylated probe aFGF10 – biochemical, small-molecule microarray, fluorescence 635/667, stem cell growth factor project, primary screen (AID 1071); conditions: higher = more signal;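 also: score merges 667 nm spot intensity and signal to noise from triplicate slides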
[5] = target: Neurogenic locus notch homolog protein 2 (Homo sapiens) (UniProt Q04721); experiment: small molecules binding Notch2 protein – biochemical, small-molecule microarray, 635 nm fluorescence, stem cell growth factors, primary screen (AID 1073); conditions: higher = more signal
Chain of Neurogenic locus notch homolog protein 2 (Homo sapiens) (Q04721 whole entry, looked up, canonical isoform): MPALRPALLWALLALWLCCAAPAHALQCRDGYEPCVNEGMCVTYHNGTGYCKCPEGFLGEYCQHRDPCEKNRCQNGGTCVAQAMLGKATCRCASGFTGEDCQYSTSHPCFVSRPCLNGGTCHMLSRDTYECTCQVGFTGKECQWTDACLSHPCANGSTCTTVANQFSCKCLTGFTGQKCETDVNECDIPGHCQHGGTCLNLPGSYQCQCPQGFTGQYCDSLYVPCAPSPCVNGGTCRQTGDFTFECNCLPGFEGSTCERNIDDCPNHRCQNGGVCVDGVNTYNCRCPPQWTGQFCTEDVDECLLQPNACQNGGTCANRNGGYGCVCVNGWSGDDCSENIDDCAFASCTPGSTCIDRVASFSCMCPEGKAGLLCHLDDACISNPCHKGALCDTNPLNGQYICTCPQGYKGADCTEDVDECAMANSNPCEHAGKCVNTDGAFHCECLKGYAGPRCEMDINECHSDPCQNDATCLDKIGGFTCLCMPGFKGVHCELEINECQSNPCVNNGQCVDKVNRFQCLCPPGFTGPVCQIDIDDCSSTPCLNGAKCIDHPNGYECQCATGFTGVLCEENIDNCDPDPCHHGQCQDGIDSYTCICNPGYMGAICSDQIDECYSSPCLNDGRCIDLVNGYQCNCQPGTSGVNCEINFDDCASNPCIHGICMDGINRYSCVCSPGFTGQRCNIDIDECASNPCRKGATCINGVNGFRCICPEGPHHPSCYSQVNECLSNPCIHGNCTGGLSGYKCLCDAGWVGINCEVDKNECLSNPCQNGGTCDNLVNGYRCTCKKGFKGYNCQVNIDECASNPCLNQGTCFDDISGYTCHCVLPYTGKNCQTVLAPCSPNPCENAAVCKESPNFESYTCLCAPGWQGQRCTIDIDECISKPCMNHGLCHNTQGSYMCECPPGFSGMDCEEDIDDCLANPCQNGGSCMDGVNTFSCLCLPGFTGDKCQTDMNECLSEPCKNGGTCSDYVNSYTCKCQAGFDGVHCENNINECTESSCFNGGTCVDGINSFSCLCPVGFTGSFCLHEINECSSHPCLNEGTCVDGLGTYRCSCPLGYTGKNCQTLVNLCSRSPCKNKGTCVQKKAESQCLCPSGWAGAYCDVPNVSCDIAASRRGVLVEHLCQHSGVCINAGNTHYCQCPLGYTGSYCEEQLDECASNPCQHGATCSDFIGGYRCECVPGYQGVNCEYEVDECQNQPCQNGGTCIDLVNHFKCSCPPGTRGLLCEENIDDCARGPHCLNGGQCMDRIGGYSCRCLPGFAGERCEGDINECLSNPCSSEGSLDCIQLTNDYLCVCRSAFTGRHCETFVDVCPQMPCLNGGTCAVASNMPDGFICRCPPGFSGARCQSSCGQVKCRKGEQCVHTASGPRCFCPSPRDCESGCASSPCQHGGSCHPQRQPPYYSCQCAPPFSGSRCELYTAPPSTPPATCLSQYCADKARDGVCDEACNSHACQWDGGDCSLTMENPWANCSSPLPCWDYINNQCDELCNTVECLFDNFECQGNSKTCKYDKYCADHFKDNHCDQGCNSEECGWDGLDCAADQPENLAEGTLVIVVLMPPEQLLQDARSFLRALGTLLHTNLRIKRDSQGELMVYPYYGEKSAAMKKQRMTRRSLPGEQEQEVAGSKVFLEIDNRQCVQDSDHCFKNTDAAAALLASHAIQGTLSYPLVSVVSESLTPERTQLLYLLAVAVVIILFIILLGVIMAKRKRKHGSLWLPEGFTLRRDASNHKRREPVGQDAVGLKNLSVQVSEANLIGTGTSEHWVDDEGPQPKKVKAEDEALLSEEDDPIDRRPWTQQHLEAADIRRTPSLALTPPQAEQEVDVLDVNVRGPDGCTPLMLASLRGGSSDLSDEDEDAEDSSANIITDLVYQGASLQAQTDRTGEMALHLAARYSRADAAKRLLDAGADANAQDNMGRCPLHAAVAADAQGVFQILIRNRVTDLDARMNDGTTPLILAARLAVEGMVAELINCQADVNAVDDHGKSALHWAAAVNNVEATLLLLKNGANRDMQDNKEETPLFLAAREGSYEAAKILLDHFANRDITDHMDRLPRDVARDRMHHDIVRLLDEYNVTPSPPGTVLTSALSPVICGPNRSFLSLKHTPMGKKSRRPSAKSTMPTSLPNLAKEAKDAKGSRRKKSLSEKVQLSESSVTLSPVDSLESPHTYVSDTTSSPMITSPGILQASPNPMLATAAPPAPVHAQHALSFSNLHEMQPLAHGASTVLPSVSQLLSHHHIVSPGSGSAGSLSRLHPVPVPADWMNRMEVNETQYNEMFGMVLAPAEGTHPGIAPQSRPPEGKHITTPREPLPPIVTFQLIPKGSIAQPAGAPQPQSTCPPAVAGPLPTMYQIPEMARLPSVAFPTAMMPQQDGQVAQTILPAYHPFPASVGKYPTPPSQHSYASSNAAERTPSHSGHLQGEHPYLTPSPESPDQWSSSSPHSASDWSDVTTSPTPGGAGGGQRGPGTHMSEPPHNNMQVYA

[6] = target: Pro-neuregulin-1, membrane-bound isoform (Homo sapiens) (UniProt Q02297); experiment: small molecules binding neuregulin-1 protein – biochemical, small-molecule microarray, fluorescence 635/667, psychiatric disease protein project, primary screen (AID 1075); conditions: NRG1 binding, 635 nm fluorescence, higher = more signal;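 also: score combines 667 nm spot fluorescence with signal to noise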
Chain of Pro-neuregulin-1, membrane-bound isoform (Homo sapiens) (Q02297 whole entry, looked up, the tested form may be a part, canonical isoform): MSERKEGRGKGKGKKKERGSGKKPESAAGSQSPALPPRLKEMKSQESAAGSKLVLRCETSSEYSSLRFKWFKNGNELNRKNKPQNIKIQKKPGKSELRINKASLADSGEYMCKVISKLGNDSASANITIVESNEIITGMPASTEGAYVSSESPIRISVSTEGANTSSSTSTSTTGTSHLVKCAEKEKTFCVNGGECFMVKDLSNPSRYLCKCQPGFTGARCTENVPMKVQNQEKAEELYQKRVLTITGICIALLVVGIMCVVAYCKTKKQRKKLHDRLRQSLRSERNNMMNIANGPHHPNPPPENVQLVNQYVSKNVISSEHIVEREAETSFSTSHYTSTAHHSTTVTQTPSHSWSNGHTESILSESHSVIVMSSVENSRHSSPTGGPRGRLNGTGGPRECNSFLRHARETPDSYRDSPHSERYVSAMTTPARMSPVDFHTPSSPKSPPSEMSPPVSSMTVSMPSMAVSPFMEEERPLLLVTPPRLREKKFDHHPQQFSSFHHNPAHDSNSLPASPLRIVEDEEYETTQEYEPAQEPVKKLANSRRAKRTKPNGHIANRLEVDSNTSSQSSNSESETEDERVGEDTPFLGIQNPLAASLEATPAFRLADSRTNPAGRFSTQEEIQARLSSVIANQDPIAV

[7] = system: Neuregulin-1 EGF-like domain; experiment: small molecules binding NRG1 EGF domain – biochemical, small-molecule microarray, 635 nm fluorescence, primary screen (AID 1081); conditions: higher = more signal;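 also: binding of the protein to compounds printed on small-molecule microarray slides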
[8] = FRG1 expression reporter modulators in myotubes – cell-based, C2C12 myotubes, firefly/Renilla luciferase, luminescence, FRG1 inhibition for FSHD, primary screen (AID 1084); conditions: FRG1 promoter luciferase, higher = more signal, called active from +8 up or from −8 down
[9] = small molecules captured by biotinylated probe aFST – biochemical, small-molecule microarray, fluorescence 635/667, stem cell growth factor project, primary screen (AID 1086); conditions: higher = more signal;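 also: score merges 667 nm fluorescence with signal-to-noise of each printed compound spot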
[10] = binders of probe aHhip on microarray, primary screen, stem cell growth factor project, biochemical, small-molecule microarray, fluorescence 635/667 (AID 1087); conditions: higher = more signal;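 also: score merges spot fluorescence at 667nm with spot signal to noise ratio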

Compound	composite z-score [1]	composite z-score [2]	composite z-score [3]	composite z-score [4]	composite z-score [5]	composite z-score [6]	composite z-score [7]	z-score [8]	composite z-score [9]	composite z-score [10]
COCCCNC(=O)[C@@]1(Cc2ccccc2CN=[N+]=[N-])N=C(c2ccc(OCCCO)cc2)O[C@H]1c1ccccc1CN=[N+]=[N-]	-0.152	0.321	0.154	0.916	1.27	1.96	1.11	0.399 (inactive)	1.43	-0.286
C=C(/C(=C/C[C@H](OC(C)=O)c1ccc(OCCO)cc1)c1cc(C(=O)OC)ccc1OC)C(C)C	-0.183	0.585	-0.145	0.41	0.219	1.17	0.376	-0.863 (inactive)	0.388	-0.175
CC(=O)NCCCC[C@@H]1NC(=O)[C@H]2C[C@@H](C(=O)NCCCCCNC(=O)CS)[C@@H](c3ccc(O)cc3)N2C1=O	0.894	0.122	-0.0358	-0.0035	-0.886	0.0616	1.34	0.515 (inactive)	-0.226	-0.175
NC(=O)[C@@]1(Cc2ccccc2)N=C(c2ccc(OCCCO)cc2)O[C@H]1c1ccccc1	0.264	-0.154	-0.0891	0.501	1.08	1.45	0.994	-2.16 (inactive)	0.182	-0.189
CO[C@H]1O[C@H](CO)[C@@H](OC(=O)Nc2ccccc2)[C@@H]2OC(=O)[C@@H](Cc3ccc4ccccc4c3)C/C=C/C[C@H](Cc3ccc4ccccc4c3)C(=O)O[C@@H]12	0.0395	0.821	0.126	0.908	0.336	0.915	0.965	-1.62 (inactive)	0.316	-0.191
COCCOC(=O)N1C(=O)[C@@]2(c3ccccc31)[C@H](C(=O)N1CCCCCCC1)[C@H]1C(=O)O[C@H](c3ccccc3)[C@H](c3ccccc3)N1[C@@H]2c1ccc(OCCO)cc1	4.16	2.62	1.09	1.49	1.75	2.93	1.5	-1.64 (inactive)	3.82	3.98
CC#CC(=O)Oc1ccc(Br)cc1C=CC(=O)OCC	0.559	-0.422	-0.0304	0.0178	-0.497	0.334	1.34	0.128 (inactive)	0.375	0.095
O=C(O)[C@H]1C[C@H]2C(=O)N3CCC[C@H]3C(=O)N2[C@H]1c1ccc(O)cc1	1.22	-0.104	-0.195	-0.929	-2.12	-0.0857	0.804	-0.305 (inactive)	-0.834	0.147
C=CCN1C(=O)[C@]2(O[C@H](CCO)[C@@H]([Si](C)(C)c3ccc(OC)cc3)[C@@H]2C)c2cc(N(C=O)c3ccccc3)ccc21	0.0147	0.109	-0.0583	0.26	0.425	0.495	0.903	-2.69 (inactive)	0.359	0.0021
CCOC(=O)C[C@H]1[C@H](OC(=O)c2ccc(-c3ccccc3)cc2)[C@@H](NC(=O)c2ccccc2)c2cc(OCCCO)ccc2N1C(=O)Cc1ccc(OC)cc1	-0.287	-0.0212	-0.163	0.0185	-0.639	-0.31	-0.198	-0.304 (inactive)	-0.0166	-0.374
O=C1O[C@H](c2ccccc2)[C@H](c2ccccc2)N2[C@H]1[C@@H](C(=O)NC[C@H](O)c1ccccc1)[C@]1(C(=O)Nc3ccccc31)[C@H]2c1ccc(O)cc1	-0.0095	0.298	-0.0342	-0.111	0.633	-0.199	1.19	0.484 (inactive)	0.153	0.0542
CC1CC/C=C\[C@H]2OC34C=CCN(c5ccc6ccccc6c5)C(=O)[C@H]3N(CCO)C(=O)[C@@H]4C2C(=O)O1 (stereo not given in full)	-0.17	0.122	-0.0996	0.0867	-1.18	-0.378	0.868	0.571 (inactive)	-0.358	1.74
CC(C)CCC[C@@H](C)[C@H]1CC[C@@]2(C)C3=C(CC[C@]12C)[C@@]1(C)CC[C@H](OC(=O)c2ccc(C(F)(F)F)nc2)C(C)(C)C1CC3 (stereo not given in full)	-0.438	0.441	-0.103	0.312	0.443	-0.323	0.198	-1.46 (inactive)	-0.108	0.223
C#CCN(C/C=C/c1ccccc1)[C@H](CO)c1ccccc1	-0.565	0.484	-0.182	-0.254	0.261	-0.516	-0.0706	-0.786 (inactive)	0.288	0.0156
O=C1C[C@@](C(=O)NCc2ccccc2)(c2ccc([N+](=O)[O-])cc2)[C@@H](c2ccc(CO)cc2)N1CC12CC3CC(CC(C3)C1)C2	-0.237	0.447	0.0024	0.435	0.815	0.939	1.27	-2.72 (inactive)	0.282	-0.0994
[N-]=[N+]=Nc1ccccc1[C@H]1OC(c2ccc(OCCCO)cc2)=N[C@@]1(CCS(=O)(=O)c1ccccc1)C(=O)NCc1ccccc1	-0.196	0.144	0.0843	0.935	1.66	1.44	1.34	5.01 (inactive)	1.58	0.258
C[N+](C)(C)CCCCCCNC(=O)[C@H]1C[C@H]2C(=O)N[C@@H](Cc3ccccc3)C(=O)N2[C@H]1c1cccc(OCCO)c1	-0.429	0.652	-0.0266	0.293	0.357	0.318	1.31	3.64 (inactive)	-0.0975	-0.0645
COCCCNC(=O)[C@@]1(Sc2ccc(C)cc2)CC(=O)N(Cc2ccccc2Cl)[C@@H]1c1ccc(CO)cc1	0.59	2.15	-0.119	0.429	0.307	1.14	0.938	-2.45 (inactive)	0.393	-0.0645
CCCCC(=C=CC[C@H](O)c1cccc(OCCO)c1)C[C@H](O)c1ccccn1	-0.37	0.0714	-0.112	0.528	-0.202	0.163	0.719	-0.692 (inactive)	-0.157	-0.236
COCCCNC(=O)[C@@]1(Cc2ccccc2)N=C(c2ccc(OCCCO)cc2)O[C@H]1c1ccccc1CN=[N+]=[N-]	0.988	1.35	0.0762	0.806	1.25	1.74	1.11	-0.989 (inactive)	1.54	-0.194
COCCOC(=O)N1C(=O)[C@@]2(c3cc(C#CC4(O)CCCCCC4)ccc31)[C@H](c1ccccc1OCCO)N1[C@H](c3ccccc3)[C@H](c3ccccc3)OC(=O)[C@H]1[C@@H]2C(=O)N1CCc2cc(OC)c(OC)cc2C1	-0.207	0.788	-0.0685	0.542	1.03	1.6	1.19	-0.658 (inactive)	0.223	0.177
CCCC[C@H]1C[C@@H]1[C@@H]1N(P(=O)(c2ccccc2)c2ccccc2)C[C@@](O)(c2ccccc2)CC12CC2	0.666	-0.152	0.183	-0.102	1.45	0.862	0.541	1.11 (inactive)	1.39	0.893
CC(C)[C@@H](C(=O)O)n1cc(C2(O)CCCCC2)nn1	-0.401	-0.938	-0.183	0.78	0.63	0.394	0.451	0.356 (inactive)	0.27	-0.218
CN(C)CCCCCCNC(=O)[C@@H]1C[C@@H]2C(=O)N3CCC[C@H]3C(=O)N2[C@@H]1c1ccc(O)cc1	0.675	1.9	0.0923	1.18	0.697	0.543	1.35	1.53 (inactive)	0.886	0.124
CO[C@H]1O[C@H](CO)[C@@H](OC(=O)Nc2ccccc2-c2ccccc2)[C@H](OC(=O)Nc2ccccc2-c2ccccc2)[C@@H]1OC(=O)Nc1ccccc1-c1ccccc1	0.0212	0.503	-0.152	1.03	1.1	1.35	1.19	0.722 (inactive)	0.807	-0.189
O=C(NC1CC1)[C@@H]1c2ccccc2C(=O)N(C2Cc3ccccc3C2)[C@H]1c1ccc(CO)cc1	-0.549	0.847	-0.0618	0.139	1.01	0.639	0.807	-0.838 (inactive)	0.325	1.38
CN(C)CCCC[C@@H]1NC(=O)[C@H]2C[C@@H](C(=O)NCCCCCN)[C@@H](c3cccc(OCCO)c3)N2C1=O	1.88	2.19	0.269	0.558	1.12	2.28	1.3	-0.0269 (inactive)	1.75	1.16
